# In PubChem BioAssay (NCATS):
# Inconclusive results are not listed. Where a call stands in place of a potency, no number is given. Active and inactive are the calls of the source. The call rests on the fitted dose curve; in most records, active means well fitted curve in the direction sought with a large enough effect; inconclusive means small, poorly fitted or top-dose-only effect, or another doubt; inactive means no such curve, though single readings can be large; an effect the other way counts as inactive or inconclusive.
# Key:
# [1] = test system: MCC-13; test: qHTS assay to identify novel small-molecules to repurpose for Merkel cell carcinoma treatment (AID 1296009); details: MCC and control cell lines, CellTiter-Glo viability, 72 h; series mostly up to 46 µM; further: nearly all actives have a fitted effect of over 60% in size
# Summary of the method: (§1)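 qHTS format: cells treated with library compounds in DMSO across 8 (NPC) or 11 (MIPE) concentrations. Readout after 72 hr at 37 degree celsius was CellTiter-Glo luminescence.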
# [2] = test system: MCC-26; test: as above; details: MCC and control cell lines, CellTiter-Glo viability, 72 h; series mostly up to 46 µM
# Summary of the method: as §1
# [3] = test system: MKL-1; test: as above; details: MCC and control cell lines, CellTiter-Glo viability, 72 h; series mostly up to 46 µM
# Summary of the method: as §1
# [4] = test system: MKL-2; test: as above; details: MCC and control cell lines, CellTiter-Glo viability, 72 h; series mostly up to 46 µM
# Summary of the method: as §1
# [5] = test system: UISO; test: as above; details: MCC and control cell lines, CellTiter-Glo viability, 72 h; series mostly up to 46 µM
# Summary of the method: as §1
# [6] = test system: WaGa; test: as above; details: MCC and control cell lines, CellTiter-Glo viability, 72 h; series mostly up to 46 µM
# Summary of the method: as §1
# [7] = test system: C33A; test: Primary qHTS to identify gynecologic anti-cancer compounds using libraries of approved drugs and bioactive compounds (AID 1345084); details: Gynecologic cancer cell panel viability, ATPlite luminescence, 48 h; series mostly up to 57.5 µM; further: nearly all actives have a fitted effect of over 55% in size
# Summary of the method: (§2)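 Cells, 1,000 per well, were allowed to settle for 16 h at 37 C before compound addition. Five concentrations were tested for 48 h, and viability was read by ATPlite luminescence after 15 min at room temperature.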
# [8] = test system: CASKI; test: as above; details: Gynecologic cancer cell panel viability, ATPlite luminescence, 48 h; series mostly up to 57.5 µM
# Summary of the method: as §2
# [9] = test system: Es-2; test: as above; details: Gynecologic cancer cell panel viability, ATPlite luminescence, 48 h; series mostly up to 57.5 µM
# Summary of the method: as §2
# [10] = test system: HeLa; test: as above; details: Gynecologic cancer cell panel viability, ATPlite luminescence, 48 h; series mostly up to 57.5 µM
# Summary of the method: as §2
# [11] = test system: Hek293T; test: as above; details: Gynecologic cancer cell panel viability, ATPlite luminescence, 48 h, control line for the selectivity index; series mostly up to 57.5 µM
# Summary of the method: as §2
# [12] = test system: JEG-3; test: as above; details: Gynecologic cancer cell panel viability, ATPlite luminescence, 48 h; series mostly up to 57.5 µM
# Summary of the method: as §2
# [13] = test system: OV90; test: as above; details: Gynecologic cancer cell panel viability, ATPlite luminescence, 48 h; series mostly up to 57.5 µM
# Summary of the method: as §2
# [14] = test system: PA-1; test: as above; details: Gynecologic cancer cell panel viability, ATPlite luminescence, 48 h; series mostly up to 57.5 µM
# Summary of the method: as §2
# [15] = test system: SKOV3; test: as above; details: Gynecologic cancer cell panel viability, ATPlite luminescence, 48 h; series mostly up to 57.5 µM
# Summary of the method: as §2
# [16] = test system: Tov-21-G; test: as above; details: Gynecologic cancer cell panel viability, ATPlite luminescence, 48 h; series mostly up to 57.5 µM
# Summary of the method: as §2
# [17] = test system: Tov112D; test: as above; details: Gynecologic cancer cell panel viability, ATPlite luminescence, 48 h; series mostly up to 57.5 µM
# Summary of the method: as §2
# [18] = test system: NIH3T3; test: qHTS assay to identify novel small-molecules to repurpose for Merkel cell carcinoma treatment (AID 1296009); details: MCC and control cell lines, CellTiter-Glo viability, 72 h; at 44.8 µM (top of the series) unless noted; further: nearly all actives have a fitted effect of over 60% in size
# Summary of the method: as §1
# Potency means the concentration at half of the fitted maximal effect.
compound,measurement,setting,value
Nc1ccn(C2CO[C@H](CO)O2)c(=O)n1 (some centres not stated),Potency,[1],inactive
same,Potency,[2],inactive
same,Potency,[3],inactive
same,Potency,[4],inactive
same,Potency,[5],inactive
same,Potency,[6],inactive
same,Potency,[7],inactive
same,Potency,[8],inactive
same,Potency,[9],inactive
same,Potency,[10],inactive
same,Potency,[11],inactive
same,Potency,[12],inactive
same,Potency,[13],inactive
same,Potency,[14],inactive
same,Potency,[15],inactive
same,Potency,[16],inactive
same,Potency,[17],inactive
Cc1cnc(Nc2ccc(CN3CCOCC3)cc2)nc1Nc1cccc(S(=O)(=O)NC(C)(C)C)c1,Potency,[1],13.2 µM (active)
same,Potency,[2],8.33 µM (active)
same,Potency,[3],11.8 µM (active)
same,Potency,[6],10.5 µM (active)
same,Potency,[8],8.91 µM (active)
same,Potency,[10],1 µM (active)
same,Potency,[12],17.8 µM (active)
same,Potency,[13],22.4 µM (active)
same,Potency,[14],1.58 µM (active)
same,Potency,[15],7.08 µM (active)
same,Potency,[16],2.24 µM (active)
same,Potency,[17],5.01 µM (active)
CC(C=CC1=C(C)CCCC1(C)C)=CC=CC(C)=CC(=O)Nc1ccc(O)cc1,Potency,[1],inactive
same,Potency,[2],inactive
same,Potency,[4],30.3 µM (active)
CN(C)c1ccc2cc(C(=O)N[C@@H](CCCN=C(N)CCl)C(=O)NCc3ccccc3)ccc2c1,Potency,[1],inactive
same,Potency,[2],inactive
same,Potency,[4],26.4 µM (active)
same,Potency,[5],13.2 µM (active)
Cn1cc(-c2ccc3ncc(Cc4ccc5ncccc5c4)n3n2)cn1,Potency,[1],inactive
same,Potency,[2],inactive
same,Potency,[3],inactive
same,Potency,[4],inactive
same,Potency,[5],inactive
same,Potency,[6],inactive
same,Potency,[11],inactive
same,Potency,[13],inactive
CN[C@@H]1C[C@H]2O[C@@](C)([C@H]1OC)n1c3ccccc3c3c4c(c5c6ccccc6n2c5c31)C(=O)N[C@H]4O,Potency,[1],0.332 µM (active)
same,Potency,[2],1.66 µM (active)
same,Potency,[3],5.26 µM (active)
same,Potency,[5],1.87 µM (active)
same,Potency,[6],1.32 µM (active)
C#C[C@]1(O)CC[C@@H]2[C@@H]3CCc4cc(O)ccc4[C@H]3CC[C@@]21C,Potency,[1],inactive
same,Potency,[2],inactive
same,Potency,[3],inactive
same,Potency,[6],inactive
N#CC(=Cc1ccc(O)c(O)c1)C(=O)NCc1ccccc1,Potency,[1],inactive
same,Potency,[2],inactive
same,Potency,[4],inactive
NS(=O)(=O)OC[C@@H]1C[C@@H](n2ccc3c(N[C@H]4CCc5ccccc54)ncnc32)C[C@H]1O,Potency,[1],5.9 µM (active)
same,Potency,[2],2.09 µM (active)
same,Potency,[5],1.18 µM (active)
same,Potency,[6],1.48 µM (active)
COc1cccc2c1C(=O)c1c(O)c3c(c(O)c1C2=O)C[C@@](O)(C(=O)CO)C[C@H]3O[C@H]1C[C@H](N)[C@H](O)[C@H](C)O1,Potency,[1],2.64 µM (active)
same,Potency,[2],2.35 µM (active)
same,Potency,[3],0.118 µM (active)
same,Potency,[6],0.0743 µM (active)
O=C(O)C[C@H](O)C[C@H](O)C=Cc1c(C2CC2)nc2ccccc2c1-c1ccc(F)cc1,Potency,[1],5.9 µM (active)
same,Potency,[3],5.9 µM (active)
same,Potency,[4],3.32 µM (active)
same,Potency,[5],2.35 µM (active)
same,Potency,[6],7.43 µM (active)
C=C1C(=O)O[C@H]2[C@@H]1CCC(C)=CCC[C@@]1(C)O[C@@H]21,Potency,[1],16.6 µM (active)
same,Potency,[3],7.43 µM (active)
same,Potency,[4],1.87 µM (active)
same,Potency,[5],14.8 µM (active)
same,Potency,[6],7.43 µM (active)
N[C@H]1CN(c2c(F)cc3c(=O)c(C(=O)O)cn(C4C[C@@H]4F)c3c2Cl)CC12CC2 (some centres not stated),Potency,[1],inactive
same,Potency,[3],inactive
same,Potency,[4],inactive
same,outcome,[18],inactive
same,Potency,[5],inactive
same,Potency,[6],inactive
same,Potency,[8],inactive
same,Potency,[9],inactive
same,Potency,[10],inactive
same,Potency,[11],inactive
same,Potency,[12],inactive
same,Potency,[13],inactive
same,Potency,[14],inactive
same,Potency,[15],inactive
same,Potency,[16],inactive
same,Potency,[17],inactive
C=CCNc1c(O)cc2c(O)c1C[C@@H](C)C[C@H](OC)[C@@H](O)[C@@H](C)C=C(C)[C@H](OC(N)=O)[C@@H](OC)C=CC=C(C)C(=O)N2,Potency,[1],5.9 µM (active)
same,Potency,[3],11.8 µM (active)
same,Potency,[5],2.35 µM (active)
same,Potency,[6],2.09 µM (active)
CCOC(=O)C=C[C@H](C[C@@H]1CCNC1=O)NC(=O)[C@@H](CC(=O)[C@@H](NC(=O)c1cc(C)on1)C(C)C)Cc1ccc(F)cc1,Potency,[1],inactive
same,Potency,[3],inactive
same,Potency,[4],inactive
same,Potency,[5],inactive
same,Potency,[6],inactive
Cn1cnc(=N)c2[nH]cnc21,Potency,[1],14.8 µM (active)
same,Potency,[3],7.43 µM (active)
same,Potency,[4],0.209 µM (active)
same,Potency,[5],5.26 µM (active)
same,Potency,[6],0.296 µM (active)
CCC(C(=O)O)C1CCC(C)C(C(C)C(O)C(C)C(=O)C(CC)C2OC3(C=CC(O)[C@@]4(CC[C@](C)(C5CC[C@@](O)(CC)C(C)O5)O4)O3)C(C)CC2C)O1 (some centres not stated),Potency,[1],10.5 µM (active)
same,Potency,[3],2.96 µM (active)
same,Potency,[4],3.32 µM (active)
same,Potency,[5],3.72 µM (active)
same,Potency,[6],2.96 µM (active)
CC(C)(O)CC[C@@H](O)[C@](C)(O)[C@H]1CC[C@@]2(O)C3=CC(=O)[C@@H]4C[C@@H](O)[C@@H](O)C[C@]4(C)[C@@H]3CC[C@]12C,Potency,[1],inactive
same,Potency,[3],inactive
same,Potency,[4],inactive
same,Potency,[5],inactive
same,Potency,[6],inactive
C[C@]12CCC(=O)C=C1[C@@H]1CC1[C@H]1[C@H]3[C@@H]4C[C@H]4[C@@]4(CCC(=O)O4)[C@@]3(C)CC[C@H]12 (some centres not stated),Potency,[1],inactive
same,Potency,[3],inactive
same,Potency,[4],inactive
same,outcome,[18],inactive
same,Potency,[5],inactive
same,Potency,[6],inactive
CC(C)C[C@H](NC(=O)CNC(=O)c1cc(Cl)ccc1Cl)B1OC(=O)CC(CC(=O)O)(C(=O)O)O1 (some centres not stated),Potency,[1],1.18 µM (active)
same,Potency,[3],0.743 µM (active)
same,Potency,[4],0.187 µM (active)
same,Potency,[6],0.209 µM (active)
CN(C)c1ccc(C(=O)NCCCCCCC(=O)NO)cc1,Potency,[1],4.18 µM (active)
same,Potency,[3],1.66 µM (active)
same,Potency,[4],0.743 µM (active)
same,Potency,[6],0.662 µM (active)
CCOC(=O)N1CCN([N+]([O-])=NOc2ccc([N+](=O)[O-])cc2C#N)CC1,Potency,[1],2.64 µM (active)
same,Potency,[3],1.66 µM (active)
same,Potency,[4],1.18 µM (active)
same,Potency,[6],3.72 µM (active)
